Results on seven compounds are retold here after ChEMBL document CHEMBL1961873, “Compounds: GSK PKIS; Assays: Nanosyn kinase panel” (2012).

In experiment [1] the test system is Proto-oncogene tyrosine-protein kinase receptor Ret (Homo sapiens), P07949 [Y791F]. The conditions noted are these: at 1 µM.
The target in experiment [2] is Macrophage-stimulating protein receptor (Homo sapiens) (UniProt Q04912). The note with it: at 0.1 µM.
Experiment [3] has the same target. The conditions noted are these: at 1 µM.
The target in experiment [4] is Proto-oncogene tyrosine-protein kinase ROS (Homo sapiens) (UniProt P08922). The conditions noted are these: at 0.1 µM.
For experiment [5] the target is unchanged. The note with it: at 1 µM.
Experiment [6] deals with Proto-oncogene tyrosine-protein kinase Src (Homo sapiens) (UniProt P12931). The note with it: at 0.1 µM.
Experiment [7] shares this target. The conditions noted are these: at 1 µM.
Experiment [8] concerns the target Tyrosine-protein kinase Srms (Homo sapiens) (UniProt Q9H3Y6). The conditions noted are these: at 0.1 µM.
The target is the same in experiment [9]. The note with it: at 1 µM.
The target in experiment [10] is Tyrosine-protein kinase SYK (Homo sapiens) (UniProt P43405). The conditions noted are these: at 0.1 µM.
For experiment [11] the target is unchanged. The note with it: at 1 µM.
The target of experiment [12] is T1, Tyrosine-protein kinase Tec (Homo sapiens) (UniProt P42680).
T1 sequence (whole entry): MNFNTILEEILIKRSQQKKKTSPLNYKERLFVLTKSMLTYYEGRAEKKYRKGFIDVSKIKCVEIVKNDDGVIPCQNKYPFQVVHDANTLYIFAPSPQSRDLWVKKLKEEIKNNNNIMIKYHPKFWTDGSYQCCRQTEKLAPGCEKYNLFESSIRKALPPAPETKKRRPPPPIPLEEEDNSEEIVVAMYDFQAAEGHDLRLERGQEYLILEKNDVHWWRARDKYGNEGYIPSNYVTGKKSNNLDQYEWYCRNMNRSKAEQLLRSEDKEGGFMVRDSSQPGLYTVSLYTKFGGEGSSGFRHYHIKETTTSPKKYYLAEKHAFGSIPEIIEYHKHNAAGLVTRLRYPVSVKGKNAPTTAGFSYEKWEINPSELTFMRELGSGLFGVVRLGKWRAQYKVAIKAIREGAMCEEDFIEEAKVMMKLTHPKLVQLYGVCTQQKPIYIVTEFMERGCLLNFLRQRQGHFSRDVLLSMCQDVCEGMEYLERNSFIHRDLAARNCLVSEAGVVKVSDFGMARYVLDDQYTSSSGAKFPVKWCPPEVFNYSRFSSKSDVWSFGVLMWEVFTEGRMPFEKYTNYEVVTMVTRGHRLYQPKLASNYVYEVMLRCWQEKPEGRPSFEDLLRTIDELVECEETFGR
The conditions noted are these: at 0.1 µM.

Experiment [13] deals with T1, Tyrosine-protein kinase Tec (Homo sapiens). The conditions noted are these: at 1 µM.
Experiment [14] addresses Angiopoietin-1 receptor (Homo sapiens) (UniProt Q02763). The conditions noted are these: at 0.1 µM.
For experiment [15] the target is unchanged. The conditions noted are these: at 1 µM.
In experiment [16] the target is T2, Non-receptor tyrosine-protein kinase TNK1 (Homo sapiens) (UniProt Q13470).
T2 sequence (whole entry): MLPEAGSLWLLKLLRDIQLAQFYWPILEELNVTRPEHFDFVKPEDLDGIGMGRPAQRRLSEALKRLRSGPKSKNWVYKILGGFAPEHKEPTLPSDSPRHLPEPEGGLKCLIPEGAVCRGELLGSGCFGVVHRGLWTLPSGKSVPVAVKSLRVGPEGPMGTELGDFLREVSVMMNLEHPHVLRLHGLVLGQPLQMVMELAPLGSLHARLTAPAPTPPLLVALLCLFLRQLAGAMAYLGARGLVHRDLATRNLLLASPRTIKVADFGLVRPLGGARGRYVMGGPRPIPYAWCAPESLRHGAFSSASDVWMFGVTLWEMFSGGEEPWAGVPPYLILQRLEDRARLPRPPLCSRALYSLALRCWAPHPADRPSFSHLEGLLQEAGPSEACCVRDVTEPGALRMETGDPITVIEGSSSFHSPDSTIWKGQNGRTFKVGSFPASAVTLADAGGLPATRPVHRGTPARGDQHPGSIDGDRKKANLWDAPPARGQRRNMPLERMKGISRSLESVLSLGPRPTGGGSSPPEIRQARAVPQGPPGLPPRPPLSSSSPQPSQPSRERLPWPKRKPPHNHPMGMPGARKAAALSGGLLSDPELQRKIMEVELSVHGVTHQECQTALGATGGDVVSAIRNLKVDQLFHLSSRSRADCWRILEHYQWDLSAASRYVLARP
The conditions noted are these: at 0.1 µM.

The target in experiment [17] is T2, Non-receptor tyrosine-protein kinase TNK1 (Homo sapiens). The note with it: at 1 µM.
Experiment [18] deals with Activated CDC42 kinase 1 (Homo sapiens) (UniProt Q07912). The conditions noted are these: at 0.1 µM.
The target is the same in experiment [19]. The note with it: at 1 µM.
Experiment [20] addresses High affinity nerve growth factor receptor (Homo sapiens) (UniProt P04629). The note with it: at 0.1 µM.

Values joined by “and” are separate entries in the source; they are usually repeats but may differ in a detail not shown here. Identical values can stand only once.

Sequence of High affinity nerve growth factor receptor (Homo sapiens) (P04629 33-796 limits assumed): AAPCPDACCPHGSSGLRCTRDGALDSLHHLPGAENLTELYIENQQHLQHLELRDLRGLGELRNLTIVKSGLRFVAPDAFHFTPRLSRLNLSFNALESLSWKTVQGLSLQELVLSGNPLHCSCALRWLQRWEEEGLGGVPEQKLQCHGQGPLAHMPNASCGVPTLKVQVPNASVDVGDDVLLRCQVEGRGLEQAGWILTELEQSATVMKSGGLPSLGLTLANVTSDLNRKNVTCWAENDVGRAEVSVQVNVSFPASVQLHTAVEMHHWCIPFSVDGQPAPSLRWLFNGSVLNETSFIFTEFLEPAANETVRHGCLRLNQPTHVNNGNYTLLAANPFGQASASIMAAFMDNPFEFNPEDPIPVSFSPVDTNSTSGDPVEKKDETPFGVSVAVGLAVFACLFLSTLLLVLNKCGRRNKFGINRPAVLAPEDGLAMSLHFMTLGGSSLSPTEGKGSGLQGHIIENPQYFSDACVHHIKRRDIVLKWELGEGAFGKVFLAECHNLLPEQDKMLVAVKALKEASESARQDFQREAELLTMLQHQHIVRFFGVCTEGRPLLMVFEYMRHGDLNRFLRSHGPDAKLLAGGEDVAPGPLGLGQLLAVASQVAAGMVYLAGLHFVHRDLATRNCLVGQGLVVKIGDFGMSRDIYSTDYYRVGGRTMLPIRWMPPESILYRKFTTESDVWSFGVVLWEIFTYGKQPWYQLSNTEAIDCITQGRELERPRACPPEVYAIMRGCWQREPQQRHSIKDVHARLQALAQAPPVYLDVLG
Sequence of Tyrosine-protein kinase Srms (Homo sapiens) (Q9H3Y6 whole entry): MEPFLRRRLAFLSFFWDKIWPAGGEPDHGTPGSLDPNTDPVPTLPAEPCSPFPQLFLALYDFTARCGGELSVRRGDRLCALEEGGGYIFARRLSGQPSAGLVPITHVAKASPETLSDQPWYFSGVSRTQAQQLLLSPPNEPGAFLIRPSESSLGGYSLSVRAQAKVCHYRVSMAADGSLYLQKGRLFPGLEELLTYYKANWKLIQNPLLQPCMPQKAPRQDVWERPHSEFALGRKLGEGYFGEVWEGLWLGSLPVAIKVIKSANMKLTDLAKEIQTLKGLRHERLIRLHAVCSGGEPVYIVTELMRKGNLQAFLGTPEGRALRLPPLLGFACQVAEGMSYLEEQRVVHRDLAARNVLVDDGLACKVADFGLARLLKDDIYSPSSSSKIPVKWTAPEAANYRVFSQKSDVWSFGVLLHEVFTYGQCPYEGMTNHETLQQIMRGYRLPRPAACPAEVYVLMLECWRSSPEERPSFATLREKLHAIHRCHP
Sequence of Activated CDC42 kinase 1 (Homo sapiens) (Q07912 whole entry, looked up): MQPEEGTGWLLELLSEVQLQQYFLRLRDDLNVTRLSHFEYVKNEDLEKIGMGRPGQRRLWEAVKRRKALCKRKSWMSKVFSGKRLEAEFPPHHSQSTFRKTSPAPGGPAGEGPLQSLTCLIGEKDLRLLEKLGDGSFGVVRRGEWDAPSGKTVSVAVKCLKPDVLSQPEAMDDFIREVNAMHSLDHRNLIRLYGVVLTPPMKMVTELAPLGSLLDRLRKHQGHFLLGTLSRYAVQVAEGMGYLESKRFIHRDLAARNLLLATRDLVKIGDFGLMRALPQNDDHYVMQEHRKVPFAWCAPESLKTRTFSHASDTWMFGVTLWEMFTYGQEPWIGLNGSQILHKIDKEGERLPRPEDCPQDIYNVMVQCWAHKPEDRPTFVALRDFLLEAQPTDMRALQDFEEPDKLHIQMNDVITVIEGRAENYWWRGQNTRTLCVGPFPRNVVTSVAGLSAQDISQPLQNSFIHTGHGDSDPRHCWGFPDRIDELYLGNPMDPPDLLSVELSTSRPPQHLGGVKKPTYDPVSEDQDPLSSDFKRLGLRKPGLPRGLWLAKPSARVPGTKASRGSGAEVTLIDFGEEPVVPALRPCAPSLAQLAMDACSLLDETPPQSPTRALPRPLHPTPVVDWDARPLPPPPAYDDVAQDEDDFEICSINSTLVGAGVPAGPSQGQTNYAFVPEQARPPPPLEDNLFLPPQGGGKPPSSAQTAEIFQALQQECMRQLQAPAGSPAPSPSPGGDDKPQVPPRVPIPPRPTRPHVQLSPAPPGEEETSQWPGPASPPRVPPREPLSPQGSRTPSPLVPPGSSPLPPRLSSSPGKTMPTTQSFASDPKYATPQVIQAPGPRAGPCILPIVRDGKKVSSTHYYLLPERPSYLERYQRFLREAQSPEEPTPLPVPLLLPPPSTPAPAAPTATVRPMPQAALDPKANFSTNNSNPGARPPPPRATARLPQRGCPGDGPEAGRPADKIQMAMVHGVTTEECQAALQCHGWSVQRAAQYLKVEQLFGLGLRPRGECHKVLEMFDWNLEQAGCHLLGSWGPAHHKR
Sequence of Proto-oncogene tyrosine-protein kinase Src (Homo sapiens) (P12931 2-536 limits assumed): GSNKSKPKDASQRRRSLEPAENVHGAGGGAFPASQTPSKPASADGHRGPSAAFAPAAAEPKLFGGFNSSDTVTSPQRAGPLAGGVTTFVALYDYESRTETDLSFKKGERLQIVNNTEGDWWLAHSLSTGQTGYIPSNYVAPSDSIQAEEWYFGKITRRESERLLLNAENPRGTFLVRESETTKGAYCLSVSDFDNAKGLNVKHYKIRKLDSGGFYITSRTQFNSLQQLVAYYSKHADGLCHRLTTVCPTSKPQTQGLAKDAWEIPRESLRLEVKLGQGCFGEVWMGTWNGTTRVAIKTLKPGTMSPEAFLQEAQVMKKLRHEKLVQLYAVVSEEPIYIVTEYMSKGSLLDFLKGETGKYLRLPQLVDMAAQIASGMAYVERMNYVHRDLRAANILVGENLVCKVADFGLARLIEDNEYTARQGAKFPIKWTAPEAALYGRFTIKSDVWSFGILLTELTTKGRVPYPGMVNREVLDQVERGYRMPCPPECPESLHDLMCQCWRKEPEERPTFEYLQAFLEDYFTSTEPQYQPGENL
Sequence of Angiopoietin-1 receptor (Homo sapiens) (Q02763 whole entry): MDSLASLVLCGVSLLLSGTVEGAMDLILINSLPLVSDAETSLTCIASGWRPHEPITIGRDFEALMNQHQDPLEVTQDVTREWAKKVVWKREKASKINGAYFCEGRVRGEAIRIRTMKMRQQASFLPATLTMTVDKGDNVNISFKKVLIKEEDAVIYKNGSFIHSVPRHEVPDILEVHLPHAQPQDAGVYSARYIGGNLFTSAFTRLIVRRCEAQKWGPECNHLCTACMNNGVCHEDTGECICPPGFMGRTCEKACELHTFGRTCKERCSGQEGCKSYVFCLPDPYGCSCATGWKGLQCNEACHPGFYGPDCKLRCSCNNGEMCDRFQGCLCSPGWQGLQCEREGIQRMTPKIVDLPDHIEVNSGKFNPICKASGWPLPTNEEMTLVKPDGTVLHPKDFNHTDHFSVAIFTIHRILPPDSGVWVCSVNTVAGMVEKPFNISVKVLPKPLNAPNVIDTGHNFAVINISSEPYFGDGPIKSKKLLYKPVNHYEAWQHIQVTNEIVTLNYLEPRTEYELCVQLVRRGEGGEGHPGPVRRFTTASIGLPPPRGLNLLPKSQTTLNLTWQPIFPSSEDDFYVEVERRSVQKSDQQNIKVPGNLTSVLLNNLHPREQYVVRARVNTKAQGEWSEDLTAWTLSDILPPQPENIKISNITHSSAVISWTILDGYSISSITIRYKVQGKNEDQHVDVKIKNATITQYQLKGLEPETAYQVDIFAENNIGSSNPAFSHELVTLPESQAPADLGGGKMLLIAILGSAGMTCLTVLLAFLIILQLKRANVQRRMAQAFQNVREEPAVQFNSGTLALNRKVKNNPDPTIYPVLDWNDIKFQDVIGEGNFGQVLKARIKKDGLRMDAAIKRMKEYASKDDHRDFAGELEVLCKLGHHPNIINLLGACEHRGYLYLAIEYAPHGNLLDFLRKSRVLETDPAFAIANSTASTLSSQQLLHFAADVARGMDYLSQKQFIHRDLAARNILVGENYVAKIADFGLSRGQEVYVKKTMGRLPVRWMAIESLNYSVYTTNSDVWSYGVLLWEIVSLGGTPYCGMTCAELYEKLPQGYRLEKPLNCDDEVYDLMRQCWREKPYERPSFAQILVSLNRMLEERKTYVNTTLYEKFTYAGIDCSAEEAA
Sequence of Proto-oncogene tyrosine-protein kinase receptor Ret (Homo sapiens), P07949 [Y791F] (P07949 whole entry Y791F): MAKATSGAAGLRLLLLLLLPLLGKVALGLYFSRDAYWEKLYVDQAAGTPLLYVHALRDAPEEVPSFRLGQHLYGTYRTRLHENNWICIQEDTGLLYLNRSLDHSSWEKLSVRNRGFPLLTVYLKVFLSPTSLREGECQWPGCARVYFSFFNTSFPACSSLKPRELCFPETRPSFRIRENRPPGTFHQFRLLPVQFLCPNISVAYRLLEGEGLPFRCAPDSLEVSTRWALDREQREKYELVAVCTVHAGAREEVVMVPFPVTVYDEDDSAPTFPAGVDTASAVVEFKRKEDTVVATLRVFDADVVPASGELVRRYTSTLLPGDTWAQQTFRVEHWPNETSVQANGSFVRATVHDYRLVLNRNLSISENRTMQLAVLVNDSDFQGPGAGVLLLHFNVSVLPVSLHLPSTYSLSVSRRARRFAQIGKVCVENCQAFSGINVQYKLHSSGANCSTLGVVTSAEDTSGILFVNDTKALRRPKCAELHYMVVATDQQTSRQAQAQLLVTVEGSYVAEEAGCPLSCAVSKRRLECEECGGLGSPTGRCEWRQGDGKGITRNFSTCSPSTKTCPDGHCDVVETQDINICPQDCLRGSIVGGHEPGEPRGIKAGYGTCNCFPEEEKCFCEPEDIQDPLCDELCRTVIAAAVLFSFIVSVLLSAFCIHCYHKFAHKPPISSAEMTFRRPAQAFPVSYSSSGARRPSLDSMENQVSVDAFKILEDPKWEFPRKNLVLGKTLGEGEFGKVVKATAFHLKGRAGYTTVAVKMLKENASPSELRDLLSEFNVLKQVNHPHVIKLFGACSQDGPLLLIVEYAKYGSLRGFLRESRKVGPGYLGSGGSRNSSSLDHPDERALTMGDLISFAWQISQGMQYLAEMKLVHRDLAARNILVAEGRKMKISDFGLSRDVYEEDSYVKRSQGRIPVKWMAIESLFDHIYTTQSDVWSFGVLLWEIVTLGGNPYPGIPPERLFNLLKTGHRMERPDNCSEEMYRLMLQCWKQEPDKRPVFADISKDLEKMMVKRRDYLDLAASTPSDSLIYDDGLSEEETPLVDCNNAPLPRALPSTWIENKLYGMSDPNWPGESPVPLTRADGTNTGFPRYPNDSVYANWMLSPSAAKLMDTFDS

For the compound `CN1CCC(C(=O)Nc2n[nH]c3nc(-c4ccc(O)cc4)c(Br)cc23)CC1`, the inhibition in experiment [1] is 20.8% and 5.43%; in experiment [2] it was -1.02% and 7.11%; in experiment [3], 6.18% and 11.8%; in [4] it was 5.2% and 4.89%; in [5] it was 10.4% and 1.96%; in experiment [6], 6.76% and 6.26%. In addition, the inhibition in [7] is 9.87% and 8.29%; in experiment [8], -2.12% and 1.04%; in experiment [9], -1.75% and -1%; in experiment [10], -0.18% and 0.92%; in experiment [11] it was -0.04% and 0.42%; in [12], -1.21% and 2.96%. The inhibition in experiment [13] is 1.24% and 2.96%; in experiment [14] it was 3.01% and 5.98%; in experiment [15] it was 7.84% and 7.69%; in [16] it was 3.57% and 0.52%; in experiment [17] it was 6.51% and 6.06%; in experiment [18], 0.92% and 0.24%. Further, the inhibition is 1.76% and 1.56% in experiment [19]; 1.13% and 2.68% in experiment [20].
On to `CCS(=O)(=O)c1ccc(OC)c(Nc2ncc(-c3cccc(F)c3)o2)c1`, for which the inhibition in experiment [1] was 56.6%; in experiment [2], 10.3%; in experiment [3], 6.8%; in experiment [4], 8.05%; in [5], 27.5%; in [6], 49.4%. The inhibition in [7] was 89.3%; in [8] it was 3.47%; in [9], 18.5%; in experiment [10], 0.45%; in experiment [11], 1.66%; in experiment [12], 9.86%. Further, the inhibition came out at 37.2% in [13]; 4.21% in [14]; 14.1% in experiment [15]; 27.4% in experiment [16]; 76.5% in experiment [17]; 2.97% in experiment [18]. Further, the values for the inhibition in [19] and in experiment [20] were 13.2% and 6.84%, respectively.
For `O=C(O[C@H]1CN[C@H](C#Cc2cc3ncnc(Nc4ccc5c(ccn5Cc5cc(F)ccc5F)c4)c3s2)C1)N1CCOCC1`, the inhibition is 19.6% in experiment [1]; -0.04% in experiment [2]; 7.89% in [3]; 5.19% in experiment [4]; 6.27% in [5]; 0.52% in experiment [6]. For the same compound, the inhibition in experiment [7] is 8.86%; in experiment [8] it was -2.61%; in experiment [9], -3.38%; in [10], -0.55%; in [11], 0.11%; in experiment [12] it was 4.74%. The inhibition in [13] is 7.34%; in [14] it was 3.18%; in experiment [15], 10.8%; in experiment [16], 2.48%; in experiment [17], 1.5%; in experiment [18], 0.66%. Further, the inhibition in experiment [19] stood at 0.98%; in experiment [20], 1.93%.
Take `COC(=O)Nc1nc2cc(Oc3ccc(NC(=O)Nc4ccccc4)cc3)ccc2[nH]1`: the inhibition is 25.8% in [1]; 7.21% in experiment [2]; 8.17% in experiment [3]; 2.15% in experiment [4]; 2.86% in experiment [5]; 5.93% in experiment [6]. In addition, the inhibition was 7.76% in [7]; 0.48% in experiment [8]; -1.09% in experiment [9]; -5.19% in experiment [10]; 0.09% in [11]; 1.83% in experiment [12]. For the same compound, the inhibition in experiment [13] was determined as 1.84%; in [14] it was 5.37%; in experiment [15] it was 9.24%; in experiment [16], 2.64%; in experiment [17], 4.12%; in experiment [18] it was 0.69%. For the same compound, the inhibition in experiment [19] was 1.18%; in [20], 2.62%.
With `Fc1ccc(Nc2nccc(-c3c(-c4ccc(C(F)(F)F)cc4)nn4ncccc34)n2)cc1F`, the inhibition in experiment [1] was 4.13%; in experiment [2], -2.05%; in experiment [3], 4.5%; in experiment [4], 6.56%; in experiment [5] it was 8.15%; in experiment [6], -0.44%. For the same compound, the inhibition in [7] was 6.45%; in [8], 0.3%; in experiment [9], -1.61%; in [10] it was -5.43%; in experiment [11], -0.68%; in experiment [12], 4.32%. In addition, the inhibition is 6.72% in experiment [13]; 1.72% in [14]; 1.95% in experiment [15]; 3.85% in experiment [16]; -0.46% in experiment [17]; 1.2% in [18]. Also, the values for the inhibition in experiment [19] and in experiment [20] were 0.83% and 2.39%, respectively.
Take `NS(=O)(=O)c1ccc(N/N=C2\C(=O)Nc3cccc(CCc4ccncc4)c32)cc1`: the inhibition was 29.1% in experiment [1]; -0.73% in experiment [2]; 5.76% in [3]; 3% in experiment [4]; 9.09% in [5]; 3.83% in [6]. Besides, the inhibition in experiment [7] is 9.5%; in experiment [8] it was 1.9%; in experiment [9] it was 1.2%; in experiment [10] it was 0.03%; in [11], -2.6%; in experiment [12] it was -0.23%. For the same compound, the inhibition was 4.92% in experiment [13]; 0.8% in [14]; 3.33% in [15]; 12.8% in experiment [16]; 14.7% in experiment [17]; 0.97% in [18]. For the same compound, the results for the inhibition in experiment [19] and in [20] were 1.34% and 6.26%, respectively.
Turning to `O=C(O[C@H]1CN[C@H](C#Cc2cc3ncnc(Nc4ccc(OCc5cccc(F)c5)c(Cl)c4)c3s2)C1)N1CCOCC1`, the inhibition was 7.29% in experiment [1]; 1.25% in experiment [2]; 12.9% in [3]; 6.55% in [4]; 8.8% in experiment [5]; -0.25% in experiment [6]. The inhibition in [7] was 11.3%; in experiment [8], -2.71%; in experiment [9], -2.76%; in experiment [10] it was -7%; in experiment [11] it was -2.54%; in experiment [12] it was 5.08%. Moreover, the inhibition in experiment [13] came out at 4.41%; in experiment [14], 2.8%; in experiment [15], 7.75%; in [16], 4.45%; in experiment [17] it was 21.9%; in experiment [18] it was 2.09%. The inhibition in experiment [19] came out at 2.88%; in [20], 1.47%.

For orientation: inhibition means the relative decrease from the control value, in per cent.
